Screens: PubChem BioAssay, several laboratories
Compounds with a hit are over-represented: about 1.6% of the library has one in this group of screens.
S1P4 agonist: S1P4 receptor agonists, primary screen, cell-based | Sphingosine 1-phosphate receptor 4 (Homo sapiens), O95977 | S1P4-expressing cell line, agonist reporter assay | activation, % at 4.98 µM | hit rate 0.35% among 220,000; in the data active = activation above about 11%
S1P4 antag: S1P4 receptor antagonists, primary screen, cell-based. inhibition, % at 4.98 µM. S1P4-expressing cells, antagonist mode, reporter read-out. hit rate 0.26% among 220,000. Sphingosine 1-phosphate receptor 4 (Homo sapiens), O95977. AID 1510, 2009; in the data active = inhibition above about 29%
S1P3 antag: S1P3 receptor antagonists, primary screen, cell-based; inhibition, % at 4.98 µM; Sphingosine 1-phosphate receptor 3 (Homo sapiens), Q99500; hit rate 0.27% among 170,000; CHO S1P3 NFAT-BLA reporter, FRET fluorescence, antagonist mode; AID 485, 2006;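 active = inhibition above the plate cutoff, the mean inhibition of test wells on that plate plus 3 SD, cut at about 28% in these data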;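 note: cells challenged with S1P at its EC80 of 0.8 µM; blue over green emission ratio from cleaved BLA substrate after 4 h stimulation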
Arbovirus inh: antivirals against arbovirus infection, primary screen, cell-based, full library, 10K replicate subset | arbovirus infection cell-based antiviral screen | inhibition, % at 10 µM | hit rate 0.37% among 200,000; in the data active = inhibition above about 30%
DTT redox prof: compounds producing H2O2 with reducing agent – biochemical, NIH compound library profiling, artefact control for MLSCN library redox annotation, primary screen; DTT-dependent redox cycling H2O2, phenol red/HRP absorbance; 100% = 100 µM peroxide control, 0% = buffer; activation, % at 10 µM; hit rate 0.03% among 200,000;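 active = activation of at least 50% relative to the plate's high and low controls in the primary single-dose screen; inactive = activation below 50%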;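 note: compound incubated with DTT at 0.8 mM final as the reducing agent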
p97 ATPase inh: inhibitors of human p97 ATPase, primary screen, biochemical; Transitional endoplasmic reticulum ATPase (Homo sapiens), P55072; recombinant p97 ATPase, Kinase-Glo ATP luminescence, 3 h; inhibition, % at 8 µM; hit rate 0.42% among 220,000; AID 1481, 2009; in the data active = inhibition above about 15%
Target sequence (P55072 whole entry, looked up): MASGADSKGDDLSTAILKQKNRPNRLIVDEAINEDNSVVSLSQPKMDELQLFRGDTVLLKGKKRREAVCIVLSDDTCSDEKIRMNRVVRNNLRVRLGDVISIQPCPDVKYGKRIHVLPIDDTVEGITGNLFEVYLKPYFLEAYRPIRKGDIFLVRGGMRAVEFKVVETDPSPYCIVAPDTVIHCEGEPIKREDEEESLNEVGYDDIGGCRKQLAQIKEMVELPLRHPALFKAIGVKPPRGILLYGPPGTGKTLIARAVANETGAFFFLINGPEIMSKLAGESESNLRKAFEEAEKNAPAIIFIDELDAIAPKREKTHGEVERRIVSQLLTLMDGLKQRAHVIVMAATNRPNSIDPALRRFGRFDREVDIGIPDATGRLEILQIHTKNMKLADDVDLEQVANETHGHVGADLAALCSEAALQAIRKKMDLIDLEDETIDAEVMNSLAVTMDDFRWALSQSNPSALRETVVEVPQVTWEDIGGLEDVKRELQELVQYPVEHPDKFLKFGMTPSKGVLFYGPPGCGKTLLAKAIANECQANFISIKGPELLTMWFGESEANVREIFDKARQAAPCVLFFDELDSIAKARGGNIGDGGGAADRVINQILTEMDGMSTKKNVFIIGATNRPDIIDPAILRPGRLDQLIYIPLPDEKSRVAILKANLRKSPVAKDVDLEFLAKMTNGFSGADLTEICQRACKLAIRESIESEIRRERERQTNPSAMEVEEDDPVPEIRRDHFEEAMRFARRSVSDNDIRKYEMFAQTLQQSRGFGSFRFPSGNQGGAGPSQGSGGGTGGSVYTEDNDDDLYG
p97 inh conf: p97 ATPase inhibitors, retest, confirmation, biochemical | shares compounds with p97 ATPase inh | recombinant p97 ATPase, Kinase-Glo ATP luminescence | inhibition, % at 8 µM | hit rate 44% among 760 | AID 1517, 2009;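 active = percent inhibition of p97 ATPase above a set limit, the primary screen's mean plus 3 SD, cut at about 15% in these data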
S1P4 ag conf: S1P4 receptor agonists, retest, confirmation, cell-based, high throughput; shares compounds with S1P4 agonist; S1P4 agonist cell-based reporter assay; activation, % at 4.98 µM; hit rate 7% among 740; in the data active = activation above about 12%
S1P1 ag: S1P1 receptor agonists, human, counter-screen for S1P4 agonist project, cell-based. shares compounds with S1P4 agonist. S1P1 agonist cell-based assay, activation. activation, % at 4.98 µM. hit rate 4% among 740; in the data active = activation above about 21%
S1P4 antag cf: S1P4 receptor antagonists, human, confirmation, cell-based. shares compounds with S1P4 antag. S1P4-expressing cell line, antagonist mode, reporter read-out. hit rate 71% among 520. inhibition, % at 4.98 µM; in the data active = inhibition above about 30%
S1P1 antag: S1P1 receptor antagonists, human, counter-screen for S1P4 antagonist project, cell-based; hit rate 37% among 520; AID 1564, 2009; cell-based S1P1 antagonist counterscreen, inhibition; inhibition, % at 4.98 µM; shares compounds with S1P4 antag; in the data active = inhibition above about 40%;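 note: receptor stimulated with S1P near its EC80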
A number is an active result; . = inactive; / = not tested or not shown.

SMILES | S1P4 agonist | S1P4 antag | S1P3 antag | Arbovirus inh | DTT redox prof | p97 ATPase inh | S1P4 ag conf | S1P1 ag | others
CCOC(=O)CC1Sc2ccccc2NC1=S (stereo unspecified) | 63 | . | . | / | / | . | . | .
CCCCOc1ccc(C(=O)N/C(=C/C=C/c2ccccc2)C(=O)NCCCO)cc1 | 13 | . | . | . | . | . | . | .
Cc1ccc(S(=O)(=O)N2CCOCC2)cc1NC(=O)COC(=O)c1n[nH]c(=O)c2ccccc12 | . | . | . | . | . | . | / | /
O=C(N[C@@H](Cc1ccccc1)C(=O)OCc1ccccc1)c1nc[nH]c1C(=O)NCc1ccccc1 | 20 | . | . | . | . | 17 | 32 | . | p97 inh conf=20
Cc1nccc2[nH]c(=O)c(C(=O)NC(C)CCc3ccccc3)cc12 (stereo unspecified) | 24 | . | . | . | . | . | . | .
N=C1C(c2ccccc2)=C(O)CN1c1cccc(S(=O)(=O)NCc2ccco2)c1 | . | . | . | / | / | . | / | /
O=C(CCn1c(SCC(=O)NCc2ccco2)nc2ccccc2c1=O)NCCc1ccccc1 | . | . | / | . | . | . | / | /
Cc1ccc(/C=C/C(=O)NCc2ccc(S(N)(=O)=O)cc2)o1 | 12 | . | . | . | . | . | . | .
CCOc1ccc(C(=O)NCC(C)C)cc1 | . | . | / | . | . | . | / | /
COc1ccc(/C=N/NC(=O)c2ccc(N)cc2)cc1Cn1cc([N+](=O)[O-])cn1 | . | . | . | . | . | 20 | / | / | p97 inh conf=.
c1ccc2c(c1)[nH]c1nc(SCCN3CCOCC3)nnc12 | . | . | . | . | . | . | / | /
CN(C)c1ccnc(NCc2ccccc2)c1C#N | . | . | . | . | . | . | / | /
COC(C(=O)Nc1c(F)cccc1F)c1ccccc1 (stereo unspecified) | . | . | . | . | . | . | / | /
CCC(=O)NC1=C(Cl)C(=O)C(NC(=O)CC)=C(Cl)C1=O | . | . | . | / | / | 19 | / | / | p97 inh conf=.
COC(=O)c1cccc(-c2ccc(C(c3c(C)[nH][nH]c3=O)c3c(C)[nH][nH]c3=O)o2)c1 | . | . | . | . | . | . | / | /
O=c1cc2c(=O)oc3cc(O)c(O)oc3c2c(O)c1O | . | . | . | / | / | 26.0 | / | / | p97 inh conf=22.6
CC1=C(C(=O)c2ccccc2)C(c2ccc(OC(F)F)cc2)NC(=S)N1 (stereo unspecified) | . | . | . | . | . | . | / | /
Cc1ccc(NC(=S)NCc2ccc3c(c2)cc(C)n3C)c(C)c1 | . | . | . | . | . | . | / | /
CC(=O)c1ccc2c(c1)C1C=CCC1C(c1ccncc1)N2 (stereo unspecified) | . | . | / | . | . | . | / | /
CCOC(=O)c1sc(NC(=O)C(C)C)c(C#N)c1C | . | . | . | . | . | . | / | /
Cc1cccc(N=c2oc3cc(O)ccc3cc2C(N)=O)c1 | 48.1 | . | . | . | . | . | . | .
Cc1ccc(C)c(NC(=O)C2CCCN2S(=O)(=O)c2ccc3c(c2)n(C)c(=O)c(=O)n3C)c1 (stereo unspecified) | . | . | . | . | . | . | / | /
S=C1Cc2ccccc2N1 | . | 35 | . | / | / | 32 | / | / | p97 inh conf=67;S1P4 antag cf=110;S1P1 antag=44
CCc1nc2c(c(SC)nn2-c2ccccc2)c(N)c1C(=O)OC | . | . | / | . | . | . | / | /
CCCCNC(=O)Cc1ccc(Br)cc1 | 13 | . | . | . | . | . | . | .
SMILES | S1P4 agonist | S1P4 antag | S1P3 antag | Arbovirus inh | DTT redox prof | p97 ATPase inh | S1P4 ag conf | S1P1 ag | others
COc1ccccc1C(=O)NCC(=O)NNc1ncnc(N)c1[N+](=O)[O-] | . | . | . | . | . | . | / | /
Cc1ccsc1/C=N/n1c(-c2ccncc2)n[nH]c1=S | . | . | . | . | . | . | / | /
N=c1oc2cc(O)ccc2cc1C(=O)Nc1nc2ccccc2s1 | 91.6 | . | . | . | . | . | 80.0 | 128.6
COc1cccc(N=c2oc3cc(O)ccc3cc2C(=O)NCC2CCCO2)c1 (stereo unspecified) | 16.9 | . | . | . | . | . | . | .
O=S1(=O)Nc2c(ccc3cccnc23)-c2ccccc21 | . | 50 | . | . | . | 23 | / | / | p97 inh conf=32;S1P4 antag cf=95;S1P1 antag=89
Cc1cc(=S)cc(C)n1CCO | 11 | . | . | . | . | . | . | .
COc1cc(/C=N/Nc2nc(N3CCCCC3)nc(N3CCCCC3)n2)ccc1OC(=O)c1ccco1 | . | . | . | . | . | . | / | /
CC1=Nc2ccccc2/C1=C/c1c(N)n2c(S(=O)(=O)CC(C)C)nsc2nc1=O | 20 | . | . | . | . | 18 | . | . | p97 inh conf=39
COc1cccc(C2CC(c3ccccc3Cl)Nc3nc(N)nn32)c1 (stereo unspecified) | . | . | . | . | . | . | / | /
O=[N+]([O-])c1cc(S(=O)(=O)C(F)(F)F)ccc1Sc1nc2ccccc2[nH]1 | . | 33 | / | . | . | 20 | / | / | p97 inh conf=29;S1P4 antag cf=110;S1P1 antag=.
CCOc1cc(/C=C2\C(=O)N(c3ccc(C(N)=O)cc3)N=C2C)ccc1OC(=O)c1cccs1 | . | . | / | . | . | . | / | /
O=C(Cc1ccccc1[N+](=O)[O-])N1CCN(c2ccc(F)cc2)CC1 | 74 | . | . | . | . | . | . | .
O=C(O)CC(C(=O)O)N1C(=O)/C(=C/c2ccc(-c3nc4ccccc4s3)o2)SC1=S (stereo unspecified) | . | . | / | . | . | . | / | /
COc1ccc(OC)c(/C=N/NC(=O)Cc2nc3ccccc3[nH]2)c1 | 12 | . | . | . | . | . | . | .
S=C(Nc1cccc2ccccc12)NC1CCCCC1 | . | . | . | . | . | . | / | /
CC(C)(C)C(=O)Cn1c(=O)n(-c2ccc(F)cc2F)c(=O)c2sccc21 | 95 | . | . | . | . | . | . | .
COC(=O)C1=CN(C(C)C)C=C(C(=O)OC)C1c1cccc(OC)c1 | . | . | . | . | . | . | / | /
Cc1c(/C=N/Nc2nc3ccccc3[nH]2)c2ccccc2n1C | . | 32 | . | / | / | 24 | / | / | p97 inh conf=17;S1P4 antag cf=108;S1P1 antag=52
Cc1cc(C)c2sc(NNC(=O)C3COc4ccccc4O3)nc2c1 (stereo unspecified) | 21 | . | . | . | . | . | . | .
